Laboratory results reported in the OligoGym collection.

biological target: ARHGAP5; experiment: pooled miR-30 sensor sort-seq; sequence = guide strand; conditions: shRNA
Further: reference of the scale not given here.

| Sequence | sensor-assay potency score (higher = more potent) |
| --- | --- |
| TACAAGACCATCATAGATCTTT | 0.493 |
| TCAAATAACAAAATCAGCCAGA | -0.237 |
| TAATTGTGGTTGTATCAGCTGA | -0.356 |
| TTTCTTAACAATTTCTTTCAAG | -0.634 |
| TAGTAGTAGACAGAAACTCTCG | 0.344 |
| TAAGGTTGCATGCAGCAGCAGC | -0.593 |
| TTCTATAGTATGACTTGGCTTT | 0.162 |
| TTGCACAACATTATCAACTCAC | 0.731 |
| TTTAGCCACAAGCATGTCCTTG | -0.792 |
| TTTAGTTATCTACACCGACTGC | -0.686 |
| TGAAGTATACTACTGAACCCTG | -0.25 |
| TAGTAGACAGAAACTCTCGATT | -0.0895 |
| TTGCTTTTTGTCCAAATCCAGC | -1.64 |
| TTTGAATATTGTCTTGGTCAGT | -0.551 |
| TTCTACACTATACTAAATGTGT | -0.488 |
| TTTTATTTCATTATGGACCATA | -0.301 |
| ATGATCTTGATCAAACTGCTTT | -0.663 |
| TTTCTTTCAAACAACATCCCAA | 0.179 |
| TTTTTGTCCAAATCCAGCCTGT | -0.169 |
| TAAACCTCTCCAGTCATGCTTA | -0.431 |
| TTCTACAACAAATTTCATGTTT | -0.238 |
| TAGATTGATATTATGATCTTGA | 1.05 |
| TTATGTTGCTGACTAACCCTGT | 0.477 |
| TTTATGTTGCTGACTAACCCTG | -0.695 |

biological target: ARHGEF15; experiment: as above; conditions: shRNA

| Sequence | sensor-assay potency score (higher = more potent) |
| --- | --- |
| ACATAATCCACATACACCGAGA | -1.37 |
| TGATCTTGCTGACAGCACCCAG | -1.42 |
| TTGCTAGAAACCGCTCGCTGAC | -1.26 |
| TTTCGGGGTAGTTCTTGTGGAG | -0.734 |
| TTGCGCTCAGCAGTGGAGCGGT | -0.34 |
| TTGCTGGAGGAGTATTCTGAGG | -1.94 |
| TTGTGGAGAGGAGCCATTGTGG | -1.62 |
| TAACTCAGTCAGCTCTCCCTGG | -0.77 |
| TATTCTGAGGAGCTTCATCAGG | -0.865 |
| TAGGATGTGAGGACAACGGCAG | 0.25 |
| TTGCACAGCCGGAAGCTCCTGC | -0.0952 |
| TTGGAGTAGTCGGTGGGTGGGG | -0.515 |

biological target: ARIH1; experiment: as above; conditions: shRNA

| Sequence | sensor-assay potency score (higher = more potent) |
| --- | --- |
| TTTAATTGCATGAGCACTCTAG | -0.104 |
| TATCCTGCAGAGAATCTTGGGA | 0.446 |
| TACTTTCTGCTTTATATCCTGC | 0.014 |
